From PubChem BioAssay (Tox21) come the findings set out here.

Records with an inconclusive call do not appear. A call without a number means that no potency is given here. Activity calls are given as the source filed them. Calls come from the whole dose curve; as a rule, active = well fitted cell-killing curve with a large enough effect in the repeat runs; inconclusive = weak or mixed curves, or effect the other way; inactive = no such curve, though single readings can be large or run the other way.

The assay in a line: qHTS assay for small molecule activators of the heat shock response signaling pathway - cell viability counter screen (AID 743209). Note: nearly all actives have a fitted effect of over 50% in size. Conditions: HSE-bla HeLa viability, CellTiter-Glo luminescence, 5 h; series mostly up to 62.6 µM. From the text: U.S. Tox21 Program National Center for Advancing Translational Sciences [NCATS] NIH Chemical Genomics Center [NCGC] U.S. Environmental Protection Agency [EPA] National Institutes of Environmental Health Sciences [NIEHS] National Toxicology Program [NTP] U.S. Food and Drug Administration [FDA] Tox21 Assay Overview: Various chemicals, environmental and physiological stress conditions may lead to the activation of heat shock response/ unfolded protein response (HSR/UPR). There are three heat shock transcription factors (HSFs) (HSF-1, -2, and -4) mediating transcriptional regulation of the human HSR. To identify the compounds that activate HSR signaling, HSE-bla HeLa cell line (Invitrogen, Carlsbad, CA, USA) containing a beta-lactamase reporter gene under the control of the heat shock response elements was used to screen Tox21 10K compound library. The cytotoxicity of the Tox21 compound library against the HSE-bla HeLa cell line was tested in parallel by measuring the cell viability using CellTiter-Glo assay (Promega, Madison, WI) in the same wells.
Tox21 Assay Protocol Summary: The CellSensor HSE-bla HeLa cells (Invitrogen, Carlsbad, CA, USA) were dispensed at 1500 cells/6uL/well into 1536-well black wall/clear bottom plates using a Multidrop combi (Thermo Fisher Scientific, Waltham, MA) dispenser. After the assay plates were incubated at 37 C and 5% CO2 overnight, 23 nL of compounds dissolved in DMSO, positive controls or DMSO only was transferred to the assay plate by a Pintool station (Kalypsys, San Diego, CA). The plates were incubated at 37 C for 5 h. After 1 uL of LiveBLAzerTM B/G FRET substrate was added using a Flying Reagent Dispenser (FRD, Beckman Coulter, Indianapolis, IN, USA), the plates were incubated at room temperature for 2.5 h, and fluorescence intensity was measured by an Envision plate reader (PerkinElmer, Shelton, CT). For cell viability readout that measures cytotoxicity, 3 ul/well of CellTiter-Glo reagent was added into the assay plates using a FRD. After 30 min incubation at room temperature, the luminescence intensity in the plates was measured using a ViewLux (PerkinElmer) plate reader.
For orientation: qHTS replaces the single test concentration by a dilution series.
For the molecule `Nc1ccc([As](=O)(O)O)cc1`, the Potency result was “inactive”.

For `CN(C)NC(=O)CCC(=O)O`, the Potency entry is “inactive”.

Regarding `CNCC(O)c1ccc(O)cc1` (stereo not given), the Potency entry was “inactive”.

As for `COP(=S)(OC)SCN1C(=O)c2ccccc2C1=O`, the Potency entry is “inactive”.

In the case of `c1ccc2c(c1)CCCC2`, the Potency result is “inactive”.

`CNC(=O)O/N=C(\SC)C(=O)N(C)C`: the Potency result is “inactive”.

With `COc1cc(-c2ccc(N)c(OC)c2)ccc1N`, the Potency entry is “inactive”.

`Cc1cccc(C)c1N`: the Potency result is “inactive”.

Take `N#CN=C(N)N`: the Potency result was “inactive”.

In the case of `CCCCCCCCCCCCCCCCCC(=O)O`, the Potency entry was “inactive”.

On to `Nc1cccc(Cl)c1`, for which the Potency result is “inactive”.

In the case of `CC(C)CCCCCCOC(=O)c1ccccc1C(=O)OCCCCCCC(C)C`, the Potency result is “inactive”.

In the case of `C=CC(=O)OCC(CC)CCCC` (stereo not given), the Potency entry was “inactive”.

On to `CC(=O)/C=C/c1ccccc1`, for which the Potency entry is “inactive”.

As for `O=C/C=C/c1ccccc1`, the Potency result was “inactive”.

With `CN1C(=O)CCS(=O)(=O)C1c1ccc(Cl)cc1` (stereo not given), the Potency result is “inactive”.

As for `ClC(Cl)c1ccccc1`, the Potency result is “inactive”.

As for `Cl[C@H]1OCCO[C@@H]1Cl`, the Potency result is “inactive”.

Take `CC(C)c1cccc(C(C)C)c1O`: the Potency entry is “inactive”.

As to `CCCOC(=O)c1ccccc1C(=O)OCCC`, the Potency entry was “inactive”.

With `C=CC#N`, the Potency entry was “inactive”.

Regarding `CCCCC(CC)C(=O)Cl` (stereo not given), the Potency entry was “inactive”.

For `Cc1cc(O)ccc1Cl`, the Potency result was “inactive”.

Turning to `Cc1ccc(N)cc1`, the Potency entry is “inactive”.

Take `O=C(O)COc1ccccc1`: the Potency entry was “inactive”.

Turning to `COC(C)(C)CCCC(C)C/C=C/C(C)=C/C(=O)OC(C)C` (stereo not given), the Potency entry is “inactive”.

As to `CCOP(=S)(OCC)Oc1ccc([N+](=O)[O-])cc1`, the Potency entry was “inactive”.

As for `Cc1ccc(O)c(C)c1`, the Potency entry is “inactive”.

Regarding `Oc1c(Br)cc(Br)cc1Br`, the Potency result was “inactive”.

Turning to `Nc1nc(N)nc(NC2CC2)n1`, the Potency entry was “inactive”.

Take `Cc1cc(Cl)ccc1OC(C)C(=O)O` (stereo not given): the Potency entry was “inactive”.

As for `CC(C)(C)C(=O)CCl`, the Potency entry is “inactive”.

In the case of `Cl/C=C/Cl`, the Potency result was “inactive”.

On to `Cc1cccc(N)c1C`, for which the Potency entry is “inactive”.

In the case of `Clc1cnc(Oc2ccc(Oc3ncc(Cl)cc3Cl)cc2)c(Cl)c1`, the Potency entry was “inactive”.

Regarding `CN(C)C(=O)Cl`, the Potency result is “inactive”.

Consider `COP(=S)(OC)Oc1ccc(SC)c(C)c1`, for which the Potency entry was “inactive”.

With `CNC(=O)O/N=C/C(C)(C)S(C)(=O)=O`, the Potency entry is “inactive”.

In the case of `O=C(O)C1C(C(=O)O)C2(Cl)C(Cl)=C(Cl)C1(Cl)C2(Cl)Cl` (stereo not given), the Potency entry was “inactive”.

Consider `Cc1ccc(N=C=O)cc1N=C=O`, for which the Potency result was “inactive”.
